The source made the active and inactive calls. Rule for the calls: active = hit-call score of the fitted dose curve at least 0.9, where 1 is the maximum; inactive = score below 0.9.

Common to all, as to conditions: mRNA level, 48 h; actives raise or lower the signal
Read-out in assay [1]: DNA damage-inducible transcript 3 (DDIT3), DDIT3 (gene 1649)
Kind of assay: LTEA_HepaRG_DDIT3: Life Technologies and Expression Analysis (LTEA) Assay for DNA damage-inducible transcript 3 (DDIT3) using HepaRG (AID 2283488). The method in brief: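 Cells are human HepaRG liver cells treated for 48 h with eight half-log concentrations up to 100 uM in 0.5% DMSO. Transcript levels come from qRT-PCR normalized to three housekeeping genes, with activity fitted in both directions relative to vehicle.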

Read-out in assay [2]: Pro-epidermal growth factor (Homo sapiens) (UniProt P01133)
As to the kind of experiment: LTEA_HepaRG_EGF: Life Technologies and Expression Analysis (LTEA) Assay for Epidermal growth factor (EGF) using HepaRG (AID 2283489). The procedure, abridged:
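Differentiated human HepaRG cells, plated 48 h then switched to serum-free induction medium, were exposed for 48 h to test chemicals (8-point half-log series, top 100 uM, 0.5% DMSO). EGF mRNA was quantified by qRT-PCR, normalized to ACTB, GAPDH, POLR2A.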

Read-out in assay [3]: Early growth response protein 1 (EGR1) transcription factor, EGR1 (gene 1958)
Kind of assay: LTEA_HepaRG_EGR1: Life Technologies and Expression Analysis (LTEA) Assay for Early growth response protein 1 (EGR1) transcription factor using HepaRG (AID 2283490). The procedure, abridged: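 EGR1 transcript levels quantified by qRT-PCR (Fluidigm arrays) against three housekeeping genes after 48 h chemical exposure of HepaRG cells. Eight-point half-log series topping at 100 uM, 0.5% DMSO vehicle, analyzed for gain or loss.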

Read-out in assay [4]: Ezrin (EZR), EZR (gene 7430)
Kind of assay: LTEA_HepaRG_EZR: Life Technologies and Expression Analysis (LTEA) Assay for Ezrin (EZR) using HepaRG (AID 2283491). The method in brief: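 Differentiated human HepaRG cells, 48 h after plating, were exposed in serum-free induction medium for 48 hours to eight half-log concentrations up to 100 uM in 0.5% DMSO. EZR mRNA was measured by TaqMan qRT-PCR, normalized to ACTB, GAPDH and POLR2A, and fitted bidirectionally against DMSO.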

Read-out in a further assay: CYP3A5 (gene 1577)
As to the kind of experiment: LTEA_HepaRG_CYP3A5: Life Technologies and Expression Analysis (LTEA) Assay for CYP3A5 using HepaRG (AID 2283493). The method in brief:
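Human HepaRG hepatic cells receive 48 h chemical treatment at eight concentrations (half-log steps from 100 uM) in 0.5% DMSO. Expression of CYP3A5 is quantified by Fluidigm qRT-PCR and normalized to three reference genes.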

Read-out in assay [5]: Fatty Acid-Binding Protein 1 (FABP1), FABP1 (gene 2168)
Kind of assay: LTEA_HepaRG_FABP1: Life Technologies and Expression Analysis (LTEA) Assay for Fatty Acid-Binding Protein 1 (FABP1) using HepaRG (AID 2283494). The procedure, abridged: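 FABP1 expression by TaqMan qRT-PCR, normalised to three housekeeping genes, in HepaRG cells after 48 h chemical treatment. Eight-point half-log series topping at 100 uM in 0.5% DMSO, duplicates; gain or loss fitted relative to vehicle.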

Read-out in assay [6]: Cytochrome P450 4A22 (Homo sapiens) (UniProt Q5TCH4)
As to the kind of experiment: LTEA_HepaRG_CYP4A22: Life Technologies and Expression Analysis (LTEA) Assay for Cytochrome P450 4A22 (CYP4A22) using HepaRG (AID 2283495). The method in brief: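 qRT-PCR of CYP4A22 mRNA (Fluidigm TaqMan, normalized to three housekeeping genes) after 48 h chemical exposure of HepaRG cells; 8-point half-log series, top 100 uM, 0.5% DMSO vehicle. Bidirectional curve fitting vs DMSO baseline.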

Read-out in assay [7]: Glutathione S-Transferase (GSTA2), GSTA2 (gene 2939)
Kind of assay: LTEA_HepaRG_GSTA2: Life Technologies and Expression Analysis (LTEA) Assay for Glutathione S-Transferase (GSTA2) using HepaRG (AID 2283497). The method in brief: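 GSTA2 transcript levels came from Fluidigm TaqMan qRT-PCR normalized to three housekeeping genes, fitted in both directions against DMSO. HepaRG cultures received chemicals for 48 h in serum-free induction medium (0.5% DMSO), 8 half-log concentrations up to 100 uM, duplicate.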

Read-out in assay [8]: Glutamate-cysteine ligase catalytic (GCLC), GCLC (gene 2729)
As to the kind of experiment: LTEA_HepaRG_GCLC: Life Technologies and Expression Analysis (LTEA) Assay for Glutamate-cysteine ligase catalytic (GCLC) using HepaRG (AID 2283498). The method in brief:
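Expression by TaqMan qRT-PCR, normalized to three housekeeping genes (ACTB, GAPDH, POLR2A), with up- or down-regulation fitted against DMSO. HepaRG cells dosed in duplicate for 48 h with 8 half-log concentrations up to 100 uM, vehicle 0.5% DMSO.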

Read-out in assay [9]: growth arrest and DNA damage 45 (GADD45G), GADD45G (gene 10912)
As to the kind of experiment: LTEA_HepaRG_GADD45G: Life Technologies and Expression Analysis (LTEA) Assay for growth arrest and DNA damage 45 (GADD45G) using HepaRG (AID 2283499). The method in brief:
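Differentiated human HepaRG cells in serum-free induction medium were exposed for 48 h to 8 half-log concentrations up to 100 uM in 0.5% DMSO, in duplicate. GADD45G mRNA was measured by TaqMan qRT-PCR, normalised to ACTB, GAPDH and POLR2A, and fitted bidirectionally against DMSO.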

Read-out in assay [10]: Glutamate-cysteine ligase regulatory (GCLM), GCLM (gene 2730)
Kind of assay: LTEA_HepaRG_GCLM: Life Technologies and Expression Analysis (LTEA) Assay for Glutamate-cysteine ligase regulatory (GCLM) using HepaRG (AID 2283500). The procedure, abridged:
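Endpoint is GCLM transcript level by qRT-PCR, normalized to three housekeeping genes, after 48 h chemical exposure of human HepaRG cells (0.5% DMSO vehicle, top 100 uM, half-log dilutions). Fitting was bidirectional relative to DMSO.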

Read-out in assay [11]: Hypoxia-inducible factor 1-alpha (Homo sapiens) (UniProt Q16665)
As to the kind of experiment: LTEA_HepaRG_HIF1A: Life Technologies and Expression Analysis (LTEA) Assay for Hypoxia-inducible factor 1 (HIF1A) Trancription factor using HepaRG (AID 2283503). The method in brief:
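HIF1A transcript level read by qRT-PCR (ACTB, GAPDH, POLR2A normalization) after 48 h chemical exposure of HepaRG cultures. Eight half-log concentrations, top 100 uM, 0.5% DMSO vehicle, duplicates; bidirectional curve fit against DMSO baseline.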

Read-out in assay [12]: 3-Hydroxy-3-Methylglutaryl-CoA Synthase 2 (HMGCS2), HMGCS2 (gene 3158)
Kind of assay: LTEA_HepaRG_HMGCS2: Life Technologies and Expression Analysis (LTEA) Assay for 3-Hydroxy-3-Methylglutaryl-CoA Synthase 2 (HMGCS2) using HepaRG (AID 2283504). The procedure, abridged: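 Differentiated human HepaRG cells were exposed in duplicate for 48 h in serum-free induction medium to eight concentrations (top 100 uM, half-log steps, 0.5% DMSO). HMGCS2 mRNA was quantified by TaqMan qRT-PCR, normalised to ACTB, GAPDH and POLR2A, then fitted bidirectionally against DMSO.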

Read-out in the next assay: HGF (gene 3082)
As to the kind of experiment: LTEA_HepaRG_HGF: Life Technologies and Expression Analysis (LTEA) Assay for Hepatocyte Growth Facto (HGF) using HepaRG (AID 2283505). The procedure, abridged: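 Differentiated human HepaRG cells in serum-free induction medium were exposed in duplicate for 48 h to eight concentrations (top 100 uM, half-log steps, 0.5% DMSO). HGF mRNA was quantified by qRT-PCR, normalized to ACTB, GAPDH and POLR2A.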

Read-out in assay [13]: Intercellular Adhesion Molecule 1 (ICAM1), ICAM1 (gene 3383)
Kind of assay: LTEA_HepaRG_ICAM1: Life Technologies and Expression Analysis (LTEA) Assay for Intercellular Adhesion Molecule 1 (ICAM1) using HepaRG (AID 2283507). The procedure, abridged: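 Differentiated HepaRG cells in serum-free induction medium were exposed in duplicate for 48 h to eight half-log concentrations up to 100 uM in 0.5% DMSO. Transcript levels were measured by qRT-PCR normalized to ACTB, GAPDH and POLR2A; bidirectional fits relative to DMSO.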

Read-out in assay [14]: Glutathione S-transferase M3 (GSTM3), GSTM3 (gene 2947)
As to the kind of experiment: LTEA_HepaRG_GSTM3: Life Technologies and Expression Analysis (LTEA) Assay for Glutathione S-transferase M3 (GSTM3) using HepaRG (AID 2283501). The procedure, abridged:
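Differentiated HepaRG cells in serum-free induction medium were exposed in duplicate for 48 h to 8 half-log concentrations up to 100 uM in 0.5% DMSO. GSTM3 mRNA was measured by TaqMan qRT-PCR, normalized to ACTB/GAPDH/POLR2A, and fitted bidirectionally versus DMSO.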

Read-out in assay [15]: Heat shock 70 kDa protein 1 (HSPA1A), gene 3303
Kind of assay: LTEA_HepaRG_HSPA1A: Life Technologies and Expression Analysis (LTEA) Assay for Heat shock 70 kDa protein 1 (HSPA1A) using HepaRG (AID 2283502). The method in brief:
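Cells were plated and cultured for 48 h, then switched to serum-free induction medium. Chemicals were added at eight half-log concentrations up to 100 uM for 48 h. RNA was then isolated and HSPA1A measured by qRT-PCR with bidirectional curve fitting against DMSO.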

Read-out in assay [16]: Insulin Like Growth Factor 1 (IGF1), IGF1 (gene 3479)
As to the kind of experiment: LTEA_HepaRG_IGF1: Life Technologies and Expression Analysis (LTEA) Assay for Insulin Like Growth Factor 1 (IGF1) using HepaRG (AID 2283506). The method in brief: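 Cells are thawed, plated and cultured 48 h, then exposed in duplicate to chemical (highest 100 uM, half-log steps, 0.5% DMSO) for another 48 h. Total RNA is analysed by Fluidigm qRT-PCR for IGF1 expression relative to vehicle.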

Read-out in assay [17]: Cytochrome P450 7A1 (Homo sapiens) (UniProt P22680)
As to the kind of experiment: LTEA_HepaRG_CYP7A1: Life Technologies and Expression Analysis (LTEA) Assay for Cytochrome P450 7A1 (CYP7A1) using HepaRG (AID 2283496). The procedure, abridged:
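HepaRG, 48 h exposure, 8-pt half-log series from 100 uM, 0.5% DMSO vehicle, duplicates. Readout: TaqMan qRT-PCR mRNA vs three housekeeping genes; bidirectional curve fit against DMSO baseline.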

Read-out in assay [18]: Cytochrome P450 3A7 (Homo sapiens) (UniProt P24462)
As to the kind of experiment: LTEA_HepaRG_CYP3A7: Life Technologies and Expression Analysis (LTEA) Assay for CYP3A7 using HepaRG (AID 2283492). The procedure, abridged: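 HepaRG cells plated 48 h, then dosed in serum-free induction medium for 48 h at 8 concentrations (top 100 uM, half-log steps, 0.5% DMSO). CYP3A7 mRNA by qRT-PCR, normalised to ACTB/GAPDH/POLR2A; bidirectional fit versus DMSO.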

Hypoxia-inducible factor 1-alpha (Homo sapiens), sequence (Q16665 whole entry, looked up): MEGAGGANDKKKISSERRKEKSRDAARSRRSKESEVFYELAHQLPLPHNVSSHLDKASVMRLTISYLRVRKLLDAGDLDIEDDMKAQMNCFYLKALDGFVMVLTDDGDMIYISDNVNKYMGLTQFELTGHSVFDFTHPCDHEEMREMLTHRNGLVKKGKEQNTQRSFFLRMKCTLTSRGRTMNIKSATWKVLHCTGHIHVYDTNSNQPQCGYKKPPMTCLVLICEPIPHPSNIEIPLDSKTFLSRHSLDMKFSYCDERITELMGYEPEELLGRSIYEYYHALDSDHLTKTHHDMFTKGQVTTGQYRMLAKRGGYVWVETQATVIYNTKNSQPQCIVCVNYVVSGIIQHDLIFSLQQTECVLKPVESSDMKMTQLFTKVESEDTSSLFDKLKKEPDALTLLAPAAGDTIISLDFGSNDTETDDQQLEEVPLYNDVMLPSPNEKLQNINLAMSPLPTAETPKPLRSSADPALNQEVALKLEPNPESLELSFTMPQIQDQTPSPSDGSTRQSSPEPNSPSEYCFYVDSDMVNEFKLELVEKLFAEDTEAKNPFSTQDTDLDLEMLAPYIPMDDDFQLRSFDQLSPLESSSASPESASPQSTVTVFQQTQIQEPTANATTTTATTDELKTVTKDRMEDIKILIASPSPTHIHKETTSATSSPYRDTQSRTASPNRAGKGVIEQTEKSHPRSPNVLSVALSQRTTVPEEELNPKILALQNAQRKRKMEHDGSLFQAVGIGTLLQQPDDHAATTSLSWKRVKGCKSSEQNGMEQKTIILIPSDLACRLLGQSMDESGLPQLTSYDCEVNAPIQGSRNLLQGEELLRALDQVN
Cytochrome P450 3A7 (Homo sapiens), sequence (P24462 whole entry, looked up): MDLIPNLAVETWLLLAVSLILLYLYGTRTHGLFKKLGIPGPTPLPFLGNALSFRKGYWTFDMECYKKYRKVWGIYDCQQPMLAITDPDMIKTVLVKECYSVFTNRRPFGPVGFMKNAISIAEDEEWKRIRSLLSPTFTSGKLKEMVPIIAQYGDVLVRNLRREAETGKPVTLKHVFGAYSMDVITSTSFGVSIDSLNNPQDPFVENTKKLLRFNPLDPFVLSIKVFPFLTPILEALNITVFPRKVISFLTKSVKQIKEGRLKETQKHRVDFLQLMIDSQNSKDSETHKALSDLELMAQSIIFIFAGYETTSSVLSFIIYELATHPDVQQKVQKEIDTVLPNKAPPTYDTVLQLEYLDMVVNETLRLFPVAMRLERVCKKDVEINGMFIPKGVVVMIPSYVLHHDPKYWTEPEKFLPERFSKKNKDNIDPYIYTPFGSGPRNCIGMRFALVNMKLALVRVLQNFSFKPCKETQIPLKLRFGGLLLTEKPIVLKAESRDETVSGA

Take `CC(C)=CC1C(C(=O)OCN2C(=O)C3=C(CCCC3)C2=O)C1(C)C` (stereo not drawn): the compound was classed as inactive (in assay [1]; in [2]; in [3]; in assay [4]; with CYP3A5 (gene 1577); in [5]). For the same compound, the result in assay [6], in [7], in assay [8], in assay [9], in [10] and in assay [11] was inactive. Further, the call (in assay [12]; with HGF (gene 3082); in assay [13]) was inactive.

In the case of `CON=C(C(=O)OC)c1ccccc1CON=C(C)c1cccc(C(F)(F)F)c1`, the result in [1], in assay [2], in [3], in assay [4], in assay [5] and in assay [6] was inactive. For the same compound, the call in assay [7], in [8], in assay [9], in assay [14], in assay [15] and in [11] was inactive. The call (in assay [12]; with HGF (gene 3082); in [13]) was inactive. Besides, the AC50 (with CYP3A5 (gene 1577); in [16]) was 50 µM (active) in each case.

For the compound `COc1cc(OC)nc(Sc2cccc(Cl)c2C(=O)O)n1`, the call (in assay [1]; in assay [2]; in assay [3]; in assay [4]; with CYP3A5 (gene 1577); in assay [5]) was inactive. The compound was called inactive in assay [6], in assay [17], in [7], in [8], in [9] and in assay [10]. Also, the outcome (in [11]; in assay [12]; in the assay with HGF (gene 3082); in assay [13]) was inactive.

Take `CCOP(=O)(SC(C)CC)N1CCSC1=O` (stereo not drawn): the outcome (in [1]; in [2]; in assay [3]; in [4]; with CYP3A5 (gene 1577); in assay [7]) was inactive. Besides, the outcome in assay [8], in assay [9], in [11] and in assay [13] was inactive. Besides, the half-maximal activity concentration (AC50) in assay [5] was 16.1 µM (active); in [6] it was 12.6 µM (active); in [12] it was 21.3 µM (active); in [16], 21 µM (active).

In the case of `CC(C)[C@H](C(=O)O[C@H](C#N)c1cccc(Oc2ccccc2)c1)c1ccc(Cl)cc1`, the outcome (in assay [1]; in assay [2]; in [4]; in assay [18]; in the assay with CYP3A5 (gene 1577); in [5]) was inactive. For the same compound, the result in assay [6], in [7], in [8], in assay [9], in assay [11] and in assay [12] was inactive. Moreover, the outcome (with HGF (gene 3082); in [13]) was inactive. In addition, the AC50 in assay [16] was 50 µM (active).

For the compound `Nc1nc(N)nc(NC2CC2)n1`, the compound was called inactive (in assay [1]; in assay [2]; in assay [3]; in assay [4]; in the assay with CYP3A5 (gene 1577); in [5]). For the same compound, the compound was classed as inactive in assay [6], in [7], in [8], in [9], in [14] and in [11]. For the same compound, the result (in assay [12]; with HGF (gene 3082); in assay [16]; in [13]) was inactive.

As a reminder, the AC50 is the midpoint of the concentration-response curve, whichever way the signal moves.
